From PubChem BioAssay
A selection: hits, their analogues and other compounds. The true share with any hit is near 3.2%.
GALK inh: blocks human galactokinase activity; Purified GALK, Kinase-Glo residual ATP luminescence; AID 1868; 0.007% of 270,000 active; P51570; Potency, µM (series often up to 57.5 µM), without a hit: top-dose activity change, negative = inhibition, hits mostly inhibitors; also: potency is read from the fitted curve at half-maximal effect
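ATP-depletion format; final 35 uM ATP, 100 uM D-galactose, 5 nM enzyme; pH 8.0 HEPES/Mg2+ buffer; 60 min RT; luminescence read 10 min after detection reagent.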
FBPA coupling cs: coupling enzyme interference in Giardia aldolase counter-screen; coupling enzyme system counterscreen, AmpLite Red fluorescence; activity change, negative = inhibition, % at 58.2 µM, hits read low; 0.67% of 290,000 active; AID 2472; in the data active = activity change below about -30%
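Counterscreen of the coupled detection system alone, without aldolase: glyceraldehyde-3-phosphate coupling enzymes plus AmpLite Red readout. Compounds at 57.5 uM final, 10 min RT preincubation, 20 min RT reaction, fluorescence 525/598 nm.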
USP2a inh: USP2a (human) protease inhibition; O75604; USP2 core, Ub-CHOP2 coupled fluorogenic reporter, 485/531; Potency, µM (highest dose often 38.3 µM), inactives show at the top dose activity change, negative = inhibition, usual class: inhibitors; 0.01% of 330,000 active; AID 463254;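 also: potency is read from the fitted curve at half-maximal effect; plate controls were DMSO wells for no effect and full inhibition by NEM control for full effect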
Target sequence (O75604 whole entry, looked up): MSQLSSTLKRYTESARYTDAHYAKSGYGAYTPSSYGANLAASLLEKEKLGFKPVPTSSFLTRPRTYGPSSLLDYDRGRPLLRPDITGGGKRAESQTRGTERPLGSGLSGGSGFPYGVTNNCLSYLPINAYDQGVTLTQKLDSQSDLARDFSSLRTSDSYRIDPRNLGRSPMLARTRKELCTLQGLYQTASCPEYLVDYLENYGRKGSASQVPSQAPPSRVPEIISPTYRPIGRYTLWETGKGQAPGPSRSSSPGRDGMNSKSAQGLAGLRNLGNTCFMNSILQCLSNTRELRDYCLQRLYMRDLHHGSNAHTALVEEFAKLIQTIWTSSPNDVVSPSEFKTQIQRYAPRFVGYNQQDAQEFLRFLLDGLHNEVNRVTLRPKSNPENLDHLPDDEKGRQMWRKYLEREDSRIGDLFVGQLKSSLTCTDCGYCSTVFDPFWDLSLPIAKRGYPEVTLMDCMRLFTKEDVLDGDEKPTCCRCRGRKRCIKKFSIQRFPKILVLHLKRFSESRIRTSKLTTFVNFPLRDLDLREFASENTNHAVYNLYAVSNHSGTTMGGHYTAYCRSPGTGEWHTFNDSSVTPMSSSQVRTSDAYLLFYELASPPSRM
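Deubiquitinase activity read as fluorescence (485/531 nm) after Ub-CHOP2 cleavage activates the enterokinase reporter on its substrate; USP2 core 10nM, Ub-CHOP2 and substrate 25nM each, 30min compound preincubation then 60min RT; data normalized to NEM, curves fitted.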
PLK1 PBD inh: blocks phosphopeptide binding to human PLK1 polo-box domain; Plk1 PBD binding of FITC phosphopeptide, fluorescence polarization; Potency, µM, for inactives: max response, negative = inhibition, hits mostly inhibitors; 2.8% of 360,000 active; AID 720504; also: potency is read from the fitted curve at half-maximal effect; series mostly up to about 57 µM; nearly all actives have a fitted effect of over 65% in size
VDR inh: vitamin D3 receptor (human) inhibition. VDR-SRC2-3 peptide fluorescence polarization, 2 h. 0.93% of 400,000 active. Potency, µM, inactives show max response, negative = inhibition, usual class: inhibitors. AID 504847. P11473; also: potency is read from the fitted curve at half-maximal effect
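Inhibition of the VDR/SRC2-3 peptide interaction is quantified by fluorescence polarization. Compounds (23 nl, pintool) incubate with the reagents for 2 hours at ambient room temperature.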
USP1 inh: USP1/UAF1 (human) deubiquitinase inhibition; O94782; Potency, µM (series often up to 57.1 µM), inactives show top-dose activity change, negative = inhibition, hits mostly inhibitors; recombinant USP1/UAF1, Ub-Rhodamine cleavage fluorescence; AID 743255; 0.23% of 390,000 active; also: potency is read from the fitted curve at half-maximal effect; nearly all actives have a fitted effect of over 60% in size
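USP1/UAF1 complex at 1 nM was preincubated with compound for 15 min at room temperature, then Ub-Rho substrate (150nM final) was added. Fluorescence (480/540 nm) was read kinetically, 6 reads every 60 seconds.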
TbPYK confirm: confirmation of Trypanosoma brucei pyruvate kinase inhibitors. shares compounds with PLK1 PBD inh. recombinant TbPYK, Kinase-Glo ATP luminescence. Potency, µM (doses to about 76.9 µM), inactives show top-dose activity change, negative = inhibition, actives largely listed as inhibitors. 67% of 890 active; also: potency is read from the fitted curve at half-maximal effect; nearly all actives have a fitted effect of over 70% in size
TbPYK orthogonal: inhibits T. brucei pyruvate kinase in orthogonal ADP-Glo assay | shares compounds with PLK1 PBD inh | recombinant TbPYK, ADP-Glo luminescence, 60 min | 62% of 890 active | Potency, µM (titrated, usually from 76.9 µM), for the others: at the highest dose activity change, negative = inhibition, actives largely listed as inhibitors; also: potency is read from the fitted curve at half-maximal effect; nearly all actives have a fitted effect of over 75% in size
* hit, by the source's call; ? = inconclusive; . = not tested or not shown. Unless noted, calls follow the shape of the dose curve; as a rule, active = well fitted curve in the direction sought with a large enough effect; inconclusive = small, poorly fitted or top-dose-only effect, or another doubt; inactive = no such curve, though single readings can be large; an effect the other way counts as inactive or inconclusive. Unless noted, % is scaled to controls: 0 for no effect and ±100 for the full control effect.

SMILES	GALK inh	FBPA coupling cs	USP2a inh	PLK1 PBD inh	VDR inh	USP1 inh	TbPYK confirm	TbPYK orthogonal
CCOC(=O)C1=CC[C@@H](c2ccccc2)N(S(=O)(=O)c2ccc(C)cc2)[C@H]1C	.	.	.	-8%	.	.	.	.
COc1ccc(NC(=O)c2ccco2)cc1NC(=O)COc1ccccc1[N+](=O)[O-]	-2%	1	0%	-1%	-7%	-16%	.	.
COc1ccc(CN2C(=O)c3ccccc3C2=O)cc1C(=O)OCC(=O)NC1CCCCC1	0%	7	3%	-15%	-3%	-11%	.	.
COc1cc2ccc(=O)oc2c(O)c1O	.	-16	.	-4%	-19%	-20%	28µM*	35µM*
CCCNC(=S)N1CCC(C(=O)c2ccc3c(c2)OCCO3)CC1	-1%	-2	0%	-2%	16%	-22%	.	.
Cc1occc1C(=O)NCc1nc(-c2ccccc2)no1	-2%	0	9%	3%	-15%	-12%	.	.
N#Cc1cccc(N=c2ssnc2Cl)c1	0%	4	8%	1.7µM*	?	?	8.9µM*	7.1µM*
O=C(O)CSc1nnc(Cn2nnc3ccccc32)n1CCc1ccccc1	4%	8	-3%	-15%	2%	-8%	.	.
O=C(C[n+]1ccc(Cc2ccccc2)cc1)Nc1ccc([N+](=O)[O-])cc1Cl	3%	4	-1%	-11%	-10%	-23%	.	.
O=[N+]([O-])c1cc2no[n+]([O-])c2cc1N1CCCCC1	.	.	.	2.7µM*	40µM*	?	2.2µM*	3.5µM*
COc1ccc(S(=O)(=O)N2CCC(C(=O)N[C@@H](C)C(=O)NCc3cccc(OC)c3)CC2)cc1	-6%	.	6%	-1%	-11%	?	.	.
CCOC(=O)CSc1nnc(Cc2ccc(OC)cc2)n1-c1ccccc1	-1%	1	1%	-2%	3%	-21%	3.2µM*	5µM*
O=C(CCCn1c(=S)[nH]c2ccsc2c1=O)Nc1ccc2c(c1)OCCO2	11%	-1	0%	-7%	-17%	-18%	10µM*	14µM*
COc1cccc(/C=N/N2C(=O)CSC2=S)c1O	.	-1	1%	?	?	-21%	?	?
CCOC(=O)C1(C)C(C(=O)OC)=C(c2ccc(OC)cc2)c2ccccc2N1C(=O)OC (stereo unspecified)	.	-2	1%	?	?	-18%	?	?
CCn1c(=O)cc(C(F)(F)F)[nH]c1=S	6%	0	0%	-12%	-5%	-2%	?	35µM*
CCC(C)(C)n1nnnc1C(c1cccc(C#N)c1)N1CCN(c2cc(C)ccc2C)CC1 (stereo unspecified)	7%	2	1%	-5%	9%	0%	.	.
COc1ccc(C2Nc3ccccc3C(=O)N2NS(=O)(=O)c2ccc(C)cc2)c(OC)c1 (stereo unspecified)	10%	2	4%	-13%	-4%	-16%	.	.
CCN(CC)NC(=O)Nc1ccccc1	2%	5	-1%	-17%	-6%	-13%	.	.
O=c1[nH]c2sc3c(c2c2nncn12)CCCC3	-3%	4	2%	-26%	2%	-26%	?	35µM*
O=C1/C(=C/c2cccs2)SC(=S)N1NS(=O)(=O)c1ccccc1	-12%	11	11%	-28%	4%	-10%	.	.
COCOc1ccc(/C=C/C(=O)c2c(OCOC)cc(OCOC)c(CC=C(C)C)c2O)cc1OCOC	.	.	.	2%	-1%	-29%	.	.
COc1ccc(C)cc1-n1ccn(CC(=O)Nc2ccc(Br)cc2F)c(=O)c1=O	.	.	-2%	3%	-8%	-19%	.	.
CN(C)C=Nc1nonc1-c1ccccc1	8%	5	-2%	-2%	4%	3%	.	.
CC1=NN(c2ccccc2)C(=O)/C1=C/C=C/c1ccc(N(C)C)cc1	26%	-13	-1%	0%	79µM*	-13%	25µM*	11%
SMILES	GALK inh	FBPA coupling cs	USP2a inh	PLK1 PBD inh	VDR inh	USP1 inh	TbPYK confirm	TbPYK orthogonal
Cc1ccc(N2C(=O)CC(Sc3ccccc3C(=O)O)C2=O)cc1 (stereo unspecified)	-1%	4	2%	-3%	-19%	-14%	.	.
Cc1cc(C)c2c(c1)-c1c(ssc1=S)C(C)(C)N2C(=O)CSc1nncn1C	8%	2	-7%	-12%	?	-12%	14µM*	16µM*
COc1cc(C(=O)O)ccc1O	.	4	2%	-2%	-5%	-18%	.	.
Clc1nssc1=Nc1ccc(Br)cc1	3%	2	-2%	2.1µM*	35µM*	-36%	8.9µM*	11µM*
Cc1ccc(S(=O)(=O)n2c([N+](=O)[O-])cnc2C)c(C)c1C	-1%	0	-1%	21µM*	45µM*	-16%	4%	-4%
Cc1cc(C(=O)COC(=O)c2ccccc2Br)c(C)n1CC1CCCO1 (stereo unspecified)	1%	-6	-3%	-15%	23%	-29%	.	.
Oc1ccc(C23CC4CC(CC(C4)C2)C3)cc1O	.	-8	2%	-17%	10%	-22%	20µM*	20µM*
COC(=O)c1cc(-c2ccc(OC)c(OC)c2)c2c(=O)[nH]c(=O)n(C)c2n1	0%	1	1%	3%	44%	-18%	.	.
COc1ccc(C(C[N+](=O)[O-])c2c(C)cc3ccccn23)cc1 (stereo unspecified)	10%	-1	0%	-13%	7%	-21%	.	.
Cc1onc(C(=O)Nc2sc3c(c2C(N)=O)CCCC3)c1[N+](=O)[O-]	2%	-2	1%	11µM*	79µM*	-14%	16µM*	18µM*
O=C(c1ccccc1)c1ccc2nc(-c3ccco3)c(-c3ccco3)nc2c1	-5%	-24	?	7.5µM*	45µM*	?	?	?
COc1ccc(-n2nc3ccc(N)cc3n2)cc1	.	.	.	3%	.	?	.	.
COc1ccc(C(Nc2ccccn2)c2oc(CO)cc(=O)c2O)cc1 (stereo unspecified)	1%	-17	-1%	24µM*	?	-15%	40%	16%
COc1ccccc1C(=O)Nc1nc(-c2cccs2)c(NC(C)=O)s1	-2%	1	2%	-13%	5%	-14%	.	.
COc1cccc2c3c(c(=O)[nH]c12)CCC(C)(C)O3	-2%	0	2%	-4%	-1%	-5%	.	.
